Bioassay records: PubChem, several laboratories
GluA2 TARP mod – GluA2-stargazin AMPA receptor complex modulation; O88602+P19491; HEK293 GluA2+stargazin, membrane potential dye (FDSS), glutamate EC50; hits were called plate by plate, in both directions; calls only at 30 µM; 3.5% of 40,000 active; AID 1259245;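 active = any of four per-well response measures lying three or more SD from its plate-wide compound average, in either direction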
GIRK2 act – GIRK2 channel activators by thallium flux; P48051; HEK293 GIRK2/NPY4 cells, thallium flux fluorescence; AID 1259324; activation (% efficacy), % for hits at 37.5 µM; 34,000 tested, under 10 active;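 active = primary screen hit, no activity in plain HEK293 cells, and in GIRK2-only cells above 5% efficacy rising with concentration; inactive = the rest, including fluorescent compounds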;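 note: efficacy is normalized control-subtracted fluorescence 15 s after thallium addition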
Target sequence (P48051 whole entry, looked up): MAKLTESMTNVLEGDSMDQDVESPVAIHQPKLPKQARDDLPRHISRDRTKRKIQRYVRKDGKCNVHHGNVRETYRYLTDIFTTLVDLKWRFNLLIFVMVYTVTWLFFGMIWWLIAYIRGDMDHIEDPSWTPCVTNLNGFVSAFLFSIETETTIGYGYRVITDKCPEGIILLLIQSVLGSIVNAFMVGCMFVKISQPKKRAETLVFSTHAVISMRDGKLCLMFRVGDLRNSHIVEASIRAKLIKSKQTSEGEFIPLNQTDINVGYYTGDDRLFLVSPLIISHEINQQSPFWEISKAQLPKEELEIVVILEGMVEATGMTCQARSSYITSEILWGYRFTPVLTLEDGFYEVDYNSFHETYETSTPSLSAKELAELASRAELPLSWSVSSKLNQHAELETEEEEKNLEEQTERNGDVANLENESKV
Each line names hits and unclear results; the compound was inactive in the other large screens; ! = not confirmed by another sample. Only a selection was taken, and hits are over-represented in it overall.

O=C(NCc1cccs1)NCC1CCN(C(=O)c2cc3ccccc3o2)CC1	none
c1ccc(-c2ccc(SCc3nc(-c4cccs4)no3)nn2)cc1	none
Nc1c(-c2cccc(F)c2)nsc1C(=O)N1CCN(c2ccccc2Cl)CC1	none (no result: GluA2 TARP mod)
CN(C)C(=O)CSc1ncnc2sc(-c3ccccc3)cc12	GluA2 TARP mod active
CCc1ccc(S(=O)(=O)NCCCn2nc(-c3ccc(OC)cc3)ccc2=O)s1	GluA2 TARP mod active
CCn1c(=O)c2c(nc3oc(C)c(C)n32)n(C)c1=O	GluA2 TARP mod active
COc1ccc(N2CCCS2(=O)=O)cc1NC(=O)C(=O)NCC1CCCO1 (configuration not stated)	none (no result: GIRK2 act)
CCOC(=O)C(C)Sc1nnc(N2CCN(c3ccc(F)cc3)CC2)s1 (configuration not stated)	none
CC1Cc2cc(-c3cc(CC(=O)NCc4ccco4)no3)ccc2O1 (configuration not stated)	GluA2 TARP mod active
CC(=O)Nc1ccc(N2C(=O)/C(=C/c3ccc4c(c3)OCO4)SC2=S)cc1	none (no result: GIRK2 act)
COc1ccc(Cl)cc1S(=O)(=O)N1CCN(S(=O)(=O)c2cc(Cl)ccc2OC)CC1	none (no result: GIRK2 act)
O=C(NCCn1ncc2c(N3CCOCC3)ncnc21)C(=O)c1c[nH]c2ccccc12	none (no result: GIRK2 act)
O=C(c1cccs1)N1CCc2ccc(NC(=O)C3(c4ccccc4)CCOCC3)cc2C1	none
COc1ccc(-c2nnc(NC(=O)Cc3ccc(C)cc3)o2)c(OC)c1	none
O=C(c1cnn(-c2ccccc2)n1)N1CC(c2nc(-c3ccc[nH]c3=O)no2)C1	none (no result: GluA2 TARP mod)
Cc1ccc(S(=O)(=O)Nc2ccc3c(c2)N(S(=O)(=O)c2ccc(C)cc2)CCC3)cc1	none
CC(=O)N1CCN(c2nnc(SCC(=O)Nc3cc(C)on3)s2)CC1	none
COc1cccc2sc(NC(=O)c3cc(C)nn3C)nc12	GluA2 TARP mod active
COc1ccc(S(=O)(=O)N2CCCc3cc(NS(=O)(=O)c4ccccc4)ccc32)cc1	none (no result: GIRK2 act)
CCc1ccccc1NC(=O)N1CCN(c2ccc3nnc(-c4ccco4)n3n2)CC1	GluA2 TARP mod active
O=S(=O)(Oc1c(Cl)cc(Cl)c2cccnc12)N1CCCCCC1	none (no result: GIRK2 act)
Cc1ccc(C)c(NC(=O)Cn2c(=O)c(CNc3ccccc3)cc3cc4c(cc32)OCCO4)c1	GluA2 TARP mod active
CCCN1C(=O)NC2(CCN(C(=O)Nc3cccc(C(F)(F)F)c3)CC2)C1=O	none
O=C(CCc1csc(NC(=O)c2ccc(Cl)cc2)n1)NCCC1=CCCCC1	none
CN(Cc1ccccc1)S(=O)(=O)c1ccc(-c2nc(C#N)c(N3CCC(C(N)=O)CC3)o2)cc1	none
COc1ccc(OC)c(-c2ccc(=O)n(Cc3ccccc3)n2)c1	none
CC(C)N1CCC(CNC(=O)C(=O)NCc2ccc3c(c2)OCO3)CC1	none
CCOCC(=O)NCC1CCN(C(=O)Nc2ccccc2OC)CC1	none
COCCn1c(SCc2ccc(Cl)cc2)nc2cc(C(=O)NC(C)C)ccc2c1=O	none
COc1ccc(NC(=O)c2ccsc2)cc1Cl	none
O=C(Nc1cc2c3c(c1)CC(=O)N3CCC2)c1cnccn1	GluA2 TARP mod active
CCOc1ccc(C(=O)N2CCN(c3nccn3C)CC2)cc1OCC	none
Cc1ccc(C(=O)NCCCN2CCN(c3ccccc3)CC2)cc1	none (no result: GIRK2 act)
C=CCSc1ccnc2c1c(=O)n(C)c(=O)n2C	GluA2 TARP mod active (no result: GIRK2 act)
Cc1cn2c3c(=O)n(Cc4ccccc4Cl)c(=O)n(C)c3nc2n1CCO	none
O=C(Nc1ccc(O)cc1)C(=O)Nc1ccc(F)c([N+](=O)[O-])c1	GluA2 TARP mod active
COc1ccc(NC(=O)Cn2c(=O)n(C(C)C)c(=O)c3nscc32)cc1OC	none
O=C(NCCCN1CCOC(c2ccccc2)C1)c1ccccc1C(F)(F)F (configuration not stated)	none
COc1ccc(-n2c(COc3ccc4c(c3)OCO4)nnc2SCC(=O)c2ccccc2)cc1	none (no result: GIRK2 act)
O=C(NCCn1ncc2c(N3CCN(Cc4ccccc4)CC3)ncnc21)c1ccc2c(c1)OCO2	none
C=CCN1CC(c2nc3ccccc3n2Cc2ccccc2C)CC1=O (configuration not stated)	none (no result: GIRK2 act)
O=C(Nc1cccc([N+](=O)[O-])c1)C(=O)N1CCN(c2cccc(Cl)c2)CC1	GluA2 TARP mod active (no result: GIRK2 act)
COc1ccc(S(=O)(=O)CCC(=O)N(CCN(C)C)c2nc3c(C)ccc(C)c3s2)cc1	none (no result: GIRK2 act)
COc1ccc(NC(=O)C(=O)NCC2COC3(CCCC3)O2)cc1OC (configuration not stated)	none (no result: GIRK2 act)
O=C(Cc1csc(SCC(=O)c2ccc3c(c2)OCO3)n1)NCCC1=CCCCC1	none (no result: GluA2 TARP mod)
O=C(c1ccccc1C(F)(F)F)N1CCC(Cn2cccn2)CC1	GluA2 TARP mod active
COc1cccc(C(CNC(=O)c2ccccc2Br)N2CCOCC2)c1 (configuration not stated)	none
COc1ccccc1NC(=O)N1CCN(c2ccc3nnc(-c4ccco4)n3n2)CC1	none
C=CCN1CC(c2nc3ccccc3n2Cc2ccc(C(C)(C)C)cc2)CC1=O (configuration not stated)	none (no result: GIRK2 act)
O=C(CCC1CCCCC1)N1CCN(c2ncnc3c2nnn3-c2ccccc2)CC1	none (no result: GIRK2 act)
CCCCS(=O)(=O)NCCNc1cc(-n2cccn2)ncn1	GluA2 TARP mod active
COc1ccc(NC(=S)N2CCC(O)CC2)c(OC)c1	none (no result: GIRK2 act)
Cc1cc(C(=O)Nc2sc3c(c2-c2nc4ccccc4s2)CCN(Cc2ccccc2)C3)on1	GluA2 TARP mod active (no result: GIRK2 act)
COc1cc(/C=C/C(=O)Nc2nncs2)cc(OC)c1OC	GluA2 TARP mod active
COCCn1c(=NC(=O)c2cc(C)no2)sc2cc(OC)ccc21	none
CCCC(=O)NCc1cc(-c2nn(C)c(=O)c3ccccc23)ccc1OC	none (no result: GIRK2 act)
CN(C)C(CNS(=O)(=O)c1ccc2c(c1)OCCO2)c1ccccc1 (configuration not stated)	none (no result: GIRK2 act)
Cc1ccc(C)c(Sc2cc(N3CCC(C(=O)NCC4CCCO4)CC3)ncn2)c1 (configuration not stated)	GluA2 TARP mod active
O=C(CSc1ncnc2c1[nH]c1ccccc12)N1CCN(c2ccc(F)cc2)CC1	none
CC(C)(C)n1nc2c(c1NC(=O)C(=O)NCc1ccc3c(c1)OCO3)CS(=O)(=O)C2	none
COc1ccc(S(=O)(=O)NCC(C)(O)CCSC)cc1Cl (configuration not stated)	GluA2 TARP mod active
COc1ccc(S(=O)(=O)N2CCCCC2CC(=O)NC2CCCCCC2)cc1 (configuration not stated)	GluA2 TARP mod active (no result: GIRK2 act)
CCOc1ccccc1C(=O)NNC(=O)c1ccc(=O)n(Cc2ccccc2)c1	none
Cc1ccc(NS(=O)(=O)c2ccc(F)cc2)cc1N1CCCCC1=O	GluA2 TARP mod active
Cc1c(C)n2c3c(=O)n(CC(N)=O)c(=O)n(C)c3nc2n1C1CCCCC1	GluA2 TARP mod active (no result: GIRK2 act)
Cc1nc(Nc2ccc(NC(=O)c3ccc4c(c3)OCO4)cc2)cc(-n2cccn2)n1	none
COc1ccc(C(CNC(=O)c2ccc3ccccc3c2)N2CCOCC2)cc1 (configuration not stated)	GluA2 TARP mod active (no result: GIRK2 act)
CC(=O)c1sc(NC(=O)c2ccc(S(=O)(=O)C(C)C)cc2)nc1C	GluA2 TARP mod active (no result: GIRK2 act)
CC(C)N(C)S(=O)(=O)c1ccc(C(=O)Nc2nc(-c3ccncc3)cs2)cc1	GluA2 TARP mod active
O=C(Nc1nc(-c2cccnc2)cs1)C1CCN(S(=O)(=O)c2ccc(Cl)s2)CC1	GluA2 TARP mod active (no result: GIRK2 act)
C=CCNC(=O)C(=O)Nc1c2c(nn1C(C)(C)C)CSC2	none
COCCn1c(SCC(=O)c2c(C)[nH]c3ccccc23)nc2cc(C(=O)NC(C)C)ccc2c1=O	GluA2 TARP mod active (no result: GIRK2 act)
COc1ccc(NC(=O)N2CCC(c3ccsc3)CC2)cc1	none (no result: GIRK2 act)
COc1ccc(S(=O)(=O)CC(=O)Nc2nc(-c3cc(Cl)ccc3Cl)cs2)cc1	none
CS(=O)(=O)N1CCN=C1SCc1ccc(Cl)c(Cl)c1	none (no result: GIRK2 act)
